Hits are enriched below; roughly 5% of the tested compounds scored in any of these assays.
SENP7 block: blocks the human protease SENP7; recombinant SENP7, Z-RLRGG-aminoluciferin luminescence, 40 min; inhibition, % at 5 µM; Q9BQF6; 1.5% of 330,000 active;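 active = inhibition above about 50% at the single test dose, limit read from the data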;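 also: plate controls were DMSO with enzyme for no effect and no enzyme buffer wells for full effect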
AHR act: activators of human aryl hydrocarbon receptor | P35869 | AHR-responsive luciferase reporter cells, luminescence | activation, % at 5 µM | 2.5% of 320,000 active | AID 2796; in the data active = activation above about 47%;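 also: 0% = vehicle wells and 100% = reference agonist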
SENP8 block-1: inhibitors of human SENP8 protease; recombinant SENP8, Nedd8 substrate fluorescence; inhibition, % at 20 µM; 0.64% of 360,000 active; AID 602440; in the data active = inhibition mostly above about 40%, no sharp cut-off; inactive = mostly below about 27%
EBI2 antag: antagonists of human EBI2 receptor | P32249 | 0.81% of 360,000 active | inhibition, % at 5 µM | EBI2 beta-arrestin recruitment, luminescence, 7a,25-OHC stimulated; in the data active = inhibition above about 38%;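 also: enzyme fragment complementation signal reports receptor beta-arrestin coupling in cells; 0% = agonist plus DMSO wells and 100% = wells without agonist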
Target sequence (P32249 whole entry, looked up, the tested form may be a part): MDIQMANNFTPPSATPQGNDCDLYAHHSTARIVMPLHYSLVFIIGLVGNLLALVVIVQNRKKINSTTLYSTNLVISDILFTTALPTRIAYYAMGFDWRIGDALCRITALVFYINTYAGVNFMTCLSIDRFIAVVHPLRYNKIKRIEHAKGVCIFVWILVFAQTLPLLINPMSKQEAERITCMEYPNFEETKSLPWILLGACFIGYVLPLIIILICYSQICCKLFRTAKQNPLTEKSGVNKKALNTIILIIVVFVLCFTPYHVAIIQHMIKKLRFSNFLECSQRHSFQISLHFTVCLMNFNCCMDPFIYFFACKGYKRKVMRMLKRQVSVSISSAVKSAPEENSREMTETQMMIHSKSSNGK
SENP8 block-2: SENP8 protease inhibition; inhibition, % at 10 µM; AID 2540; 1.2% of 330,000 active; purified SENP8, Z-RLRGG-aminoluciferin cleavage, luminescence; in the data active = inhibition above about 50%
SENP6 inh: SENP6 protease inhibition; Recombinant SENP6 catalytic domain, aminoluciferin luminescence; inhibition, % at 10 µM; 1.8% of 330,000 active; AID 2599;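 active = inhibition above about 50% at the single tested dose, limit read from the data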;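 also: plate controls were DMSO wells with enzyme for no effect and DMSO wells lacking enzyme for full effect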
SENP8 confirm: human SENP8 inhibition, confirmed; 40% of 6,200 active; inhibition, % at 12.5 µM; Recombinant SENP8, Z-RLRGG-aminoluciferin luminescence, 60 min; shares compounds with SENP7 block;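 active = mean inhibition across replicates above about 50%, limit read from the data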
SENP6 confirm: human SENP6 inhibition, confirmed | inhibition, % at 12.5 µM | shares compounds with SENP7 block | 58% of 6,200 active | AID 488915 | recombinant SENP6, Z-RLRGG-aminoluciferin luminescence
SENP7 confirm: confirmation of human SENP7 protease inhibitors; shares compounds with SENP7 block; recombinant SENP7, Z-RLRGG-aminoluciferin luminescence, 40 min; inhibition, % at 12.5 µM; 69% of 6,200 active; AID 488917
Casp3 SENP sel: caspase-3 inhibition (SENP selectivity assay); shares compounds with SENP7 block; purified caspase-3, Z-DEVD-aminoluciferin luminescence, 60 min; inhibition, % at 12.5 µM; 60% of 6,200 active; AID 488918;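 active = mean inhibition above about 50%, limit read from the data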;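 also: plate controls were enzyme with DMSO for no effect and wells without caspase-3 for full effect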
Target sequence (P42574 28-227 limits assumed): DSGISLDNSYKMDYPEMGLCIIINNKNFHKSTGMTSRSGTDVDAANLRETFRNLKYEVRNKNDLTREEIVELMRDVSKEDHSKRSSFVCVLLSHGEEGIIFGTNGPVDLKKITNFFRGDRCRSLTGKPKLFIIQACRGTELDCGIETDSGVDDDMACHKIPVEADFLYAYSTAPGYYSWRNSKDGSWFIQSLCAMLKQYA
SENP luc ctr: luminescence interference (SENP counter-screen); shares compounds with SENP7 block; Pre-incubated SENP8/Z-RLRGG-aminoluciferin, luciferase luminescence interference; inhibition, % at 12.5 µM; 39% of 6,200 active; AID 488919;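 active = mean inhibition above about 50% when retested at one dose, limit read from the data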;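 also: plate controls were DMSO wells with completed reaction for no effect and substrate without enzyme for full effect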
An asterisk follows results filed as active; i = inactive; · = not tested or not shown.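 The calls were made as follows, unless noted: active = mean inhibition above about 50% in the one-dose retest (limit read from the data); inactive = the rest.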

SMILES	SENP7 block	AHR act	SENP8 block-1	EBI2 antag	SENP8 block-2	SENP6 inh	SENP8 confirm	SENP6 confirm	SENP7 confirm	Casp3 SENP sel	SENP luc ctr
COC(=O)c1cccc(CSc2nc3ccccc3[nH]2)c1	72*	-9	19	4	47	65*	50	50*	83*	64*	68*
COc1cc(CC(=O)OCC(=O)NCCc2ccc(S(N)(=O)=O)cc2)cc(OC)c1OC	5	0	-16	-9	1	-10	·	·	·	·	·
O=C(O)Cn1ncc2ccccc2c1=O	-10	0	6	3	-5	-2	·	·	·	·	·
O=C(c1ccccc1)c1cccc(NC(=O)c2ccco2)c1	5	0	15	-3	5	-2	·	·	·	·	·
NN/C(=C\[N+](=O)[O-])Nc1ccc(Cl)cc1	-7	21	16	13	-7	-4	·	·	·	·	·
C=CCn1c(N)c(C(=O)NCC2CCCO2)c2nc3ccccc3nc21 (configuration not stated)	23	30	-274	1	90*	91*	10	21	15	5	5
COc1ccc(/C=C2\CCc3ccccc3C2=O)cc1O	95*	3	4	-36	95*	99*	96*	99*	101*	92*	95*
Nc1nonc1C(=O)NCCNS(=O)(=O)c1ccc(Br)cc1	90*	-1	9	1	-4	-31	-4	2	8	6	-2
CCOC(=O)Cc1csc(N/N=C\c2ccccc2OC)n1	45	51*	-188	-1	26	68*	58*	54*	79*	42	55*
CCCCC(CC)C(=O)N1CCN(C(=O)c2ccco2)CC1 (configuration not stated)	5	-1	10	-17	-7	-6	·	·	·	·	·
Cc1ccc2c(c1)-n1c(nc3ccc(C)cc3c1=O)C(Cc1ccc(O)cc1)NC2=O (configuration not stated)	-5	0	·	·	-5	-18	·	·	·	·	·
CCc1ccc[n+](-c2[nH]c(=O)sc2/C=N/N=C(\[O-])c2cccnc2)c1	3	6	34	5	1	-5	·	·	·	·	·
Cc1cccc(NC(=O)c2cc3ccccc3oc2=O)c1	97*	4	12	1	64*	88*	-6	9	7	18	10
COc1ccc(N2CCN(CC(=O)Nc3c(C)cccc3C)CC2)cc1	·	·	16	-1	·	·	·	·	·	·	·
CCOC(=O)c1c(NC(=S)Nc2ccc(Cl)cc2)sc(C)c1C	·	·	9	4	·	·	·	·	·	·	·
CC1=NN(C(N)=S)C(=O)C1N=Nc1ccc(Cl)cc1Cl (configuration not stated)	36	·	30	4	94*	91*	81*	86*	94*	72*	67*
CCCC(=O)Nc1ccc2c(c1)nc(CCN1CCCCC1)n2C	5	-1	1	-4	0	-19	·	·	·	·	·
O=C(Nc1ccccc1)Nc1ccc(C(=O)N2CCOCC2)cc1	82*	17	19	-15	61*	59*	81*	81*	97*	93*	82*
Cc1nn2cc(-c3ccccc3)nc2s1	-3	0	9	-5	76*	72*	77*	81*	97*	91*	71*
CCCCNC1=CC(=O)C(NCCCC)=CC1=O	·	·	29	-20	·	·	·	·	·	·	·
COc1cc2nc3c4ccccc4n(CC#N)c3nc2cc1OC	-6	·	·	·	-2	14	·	·	·	·	·
COc1ccc(-c2cc(C(F)(F)F)n3nc(C(=O)Nc4c(C)n(C)n(-c5ccccc5)c4=O)cc3n2)cc1	·	·	-211	8	·	·	·	·	·	·	·
COc1ccc(NC(=O)C2(C)Cc3c(-c4cccc(C(N)=O)c4)ccnc3O2)cc1OC (configuration not stated)	·	·	14	0	·	·	·	·	·	·	·
Cc1cc(C)n2nnnc2n1	1	0	12	-4	1	-4	·	·	·	·	·
COC(=O)c1ccc2nc(Nc3nc4ccc(F)cc4s3)sc2c1	·	-2	-443	-7	·	·	·	·	·	·	·
SMILES	SENP7 block	AHR act	SENP8 block-1	EBI2 antag	SENP8 block-2	SENP6 inh	SENP8 confirm	SENP6 confirm	SENP7 confirm	Casp3 SENP sel	SENP luc ctr
Cc1ccc(NC(=S)Nc2cccc3cnccc23)c(C)c1	77*	3	-70	-10	87*	95*	7	9	-8	2	-1
CCCCc1nc2sc3c(=O)[nH]c(=S)[nH]c3c2c2c1CCC2	·	·	7	-5	·	·	·	·	·	·	·
COc1ccc(-n2nnnc2C(c2ccnc3ccccc23)N2CCN(C/C=C/c3ccccc3)CC2)cc1 (configuration not stated)	·	·	-16	33	·	·	·	·	·	·	·
Cc1ccc(C(=O)CCC(=O)N2CCC(C(N)=O)CC2)s1	8	0	5	5	-6	-23	·	·	·	·	·
O=C(Cn1nnc(-c2ccc3c(c2)OCO3)n1)Nc1ccccc1C(=O)O	60*	21	-4	-6	80*	89*	48	87*	97*	87*	87*
O=[N+]([O-])c1ccccc1COc1ccc(Cl)c2cccnc12	93*	72*	9	4	72*	83*	50*	52*	73*	74*	16
COc1cc(NC(=O)CSc2nnc3c(n2)[nH]c2ccc(S(=O)(=O)NC(C)C)cc23)cc(OC)c1OC	1	1	2	-6	-4	-12	·	·	·	·	·
O=c1[nH]c(Nc2ccccc2Cl)cc2ccccc12	92*	21	-492	-16	96*	99*	57*	86*	69*	27	-2
COc1ccc(C2=Nc3ccccc3OC2)cc1	56*	14	i	-9	35	71*	98*	99*	102*	95*	90*
CCC(=O)n1nc(-c2ccc(Cl)cc2)nc1SC	-11	4	7	9	-13	-4	·	·	·	·	·
Cc1cc(=O)[nH]c(-n2[nH]c(C)cc2=O)n1	2	8	25	-10	-1	-2	·	·	·	·	·
CSCC[C@H](CO)NC(=O)[C@H]1O[C@@H](n2cnc3c(N)ncnc32)[C@H](O)[C@@H]1O	·	·	16	-4	·	·	·	·	·	·	·
O=C(COC(=O)c1cccs1)c1ccc2c(c1)OCCO2	14	-1	14	-2	80*	95*	99*	99*	102*	97*	97*
Cc1c(C(=O)Nc2nccs2)oc2ccccc12	·	·	-52	6	·	·	·	·	·	·	·
